In PubChem BioAssay AID651820 (National Center for Advancing Translational Sciences (NCATS), 2012):
“And” between values parts separate entries of the source, which are not always exact repeats. Equal entries are not always repeated. The campaign covered roughly 340,000 compounds. About 12,000 (3.5%) were called active. Not shown: some 18% with an inconclusive outcome. The call rests on the fitted dose curve; in most records, active means well fitted inhibition curve with a large enough effect; inconclusive means small, poorly fitted or top-dose-only effect, or another doubt; inactive means no such curve, though single readings can be large or run the other way. Shown is part of a subset that was picked to be rich in actives. A structure can be active in one record and inactive in another.

Test: qHTS Assay for Inhibitors of Hepatitis C Virus (HCV)
Conditions: Huh7.5.1 HCVcc-Cre infection, luciferase reporter, 44 h; series mostly up to 41.8 µM; activity change, negative = inhibition: at the top concentration
Summary of the method: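 Whole-lifecycle infectious HCVcc-Cre system; cells 1,000/well, compound then virus (~0.5 moi) added 4 h after plating, 44 h culture. Luciferase read 15 sec following 15 min substrate incubation, room temp.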
On the % scale 0 is the no-effect control and ±100 the full control effect; potency means the concentration at half of the fitted maximal effect.

Compound | activity change, negative = inhibition | Potency
Nc1nc(-c2ccccc2)cc(-c2ccccc2)n1 |  | 10 µM (active)
CC1O[C@H](OC2C(COC3OC(CO)C(O)[C@H](O)C3O)OC(OC3CC[C@]4(C)C(CC[C@@]5(C)[C@@H]4C=C[C@]46OC[C@@]7(CCC(C)(C)C[C@H]74)C(O)C[C@@]56C)C3(C)C)C(O)C2O)C(O)C(O)C1O (stereo partly specified) | 3.93% (inactive) | 
CCc1cccc(C)c1NS(=O)(=O)c1cc(Br)cnc1N |  | 11.2 µM (active)
O=C(NCCCc1ccccc1)C(=O)NCC1OCCN1S(=O)(=O)c1ccccc1 (stereo unspecified) | -12.1% (inactive) | 
Cc1nnc(N/N=C/c2ccccn2)[nH]c1=O |  | 3.55 µM (active)
COc1cc(-n2c(=S)[nH]c3ccc(C)cc3c2=O)c(Cl)cc1Cl |  | 10 µM (active)
CC(C)(Oc1ccc(Cl)cc1)C(=O)OCC(=O)NCCc1ccc(S(N)(=O)=O)cc1 | 38.5% (inactive) | 
OCC(O)C1OCOC(C(O)CO)C1O (stereo unspecified) | 9.97% (inactive) | 
COc1ccc(S(=O)(=O)N2CCOCC2)cc1NC(=O)Cc1coc2cc(C)ccc12 | -7.25% (inactive) | 
O=C(NCCCN1CCOCC1)c1ccc2c(c1)N(Cc1cccc(F)c1)C(=O)c1ccccc1S2 | -10.1% (inactive) | 
CC(=O)c1c(C)oc2ccc(NS(=O)(=O)c3ccccc3)cc12 | -15.2% (inactive) | 
CCOC(=O)C(C)N(c1ccccc1Cl)S(C)(=O)=O (stereo unspecified) | 7.17% (inactive) | 
Cc1cc(C(=O)OCC(=O)Nc2ccccc2Cl)c(C)o1 | 22.3% (inactive) | 
CC(=O)Nc1ccc(C(=O)Nc2cc(S(=O)(=O)N3CCOCC3)ccc2N2CCOCC2)cc1 | -10.7% (inactive) | 
COc1ccc(CCN(C(=O)COc2ccccc2)c2nc(-c3ccccc3)cs2)cc1OC | -26% (inactive) | 
Cn1c(Cc2cccc3ccccc23)nnc1SCC(=O)N1CCN(c2cccc(Cl)c2)CC1 |  | 3.98 µM (active)
Cc1csc(=O)n1CCC(=O)OCC(=O)NNC(=O)c1ccc(Br)cc1 | 7.44% (inactive) | 
O=C(NCCN1CCOCC1)c1cc(-c2cccs2)nc2ccccc12 | 12.8% (inactive) | 
CC(C)CCn1c(=O)c2c(nc3n2CCCN3Cc2ccccc2)n(C)c1=O |  | 11.2 µM (active)
O=C1CC(C(=O)O)NC(=S)N1 (stereo unspecified) | -0.0683% (inactive) | 
C=CCNC(=O)/C(=C\c1cccc([N+](=O)[O-])c1)NC(=O)c1ccccc1 | -1.28% (inactive) | 
CCCCN1CC(COCc2ccccc2)OCCS1(=O)=O (stereo unspecified) | -20.5% (inactive) | 

Compound | activity change, negative = inhibition | Potency
COc1ccc(CNS(=O)(=O)c2ccc(NC(=O)N3CCCCC3)cc2)cc1 |  | 8.91 µM (active)
O=C(c1ccc(Cl)cc1)c1ccc(OCC(O)CN2CCCCC2)cc1 (stereo unspecified) |  | 14.1 µM (active)
CCOc1ccc(N2CC(C(=O)NCCN3C(=O)S/C(=C\c4cccnc4)C3=O)CC2=O)cc1 (stereo unspecified) | -16.4% (inactive) | 
COc1ccc(CNC(=O)CN2C(=O)NC3(CCCc4sccc43)C2=O)cc1 (stereo unspecified) | 7.77% (inactive) | 
CC(=O)N(O)CCCCCNC(=O)CCC(=O)N(O)CCCCCNC(=O)CCC(=O)N(O)CCCCCNC(=O)CCC(=O)O | -9.7% (inactive) | 
O=C(COC(=O)c1cc(S(=O)(=O)N2CCOCC2)ccc1Cl)NCCc1ccccc1 | 5.53% (inactive) | 
O=C(CN1CCN(c2ccccn2)CC1)Nc1ccc(Br)cc1 | 3.8% (inactive) | 
CCn1nc(C(=O)NNC(=O)C2CSC3(C)CCC(=O)N23)c2ccccc2c1=O (stereo unspecified) | -22.1% (inactive) | 
COCCN(Cc1cc2cc3c(cc2nc1Cl)OCO3)C(=O)c1cccc(C)c1 |  | 12.6 µM (active)
S=c1nc2ccccc2c2nc(-c3cccnc3)[nH]n12 | -4.46% (inactive) | 
Cc1cccc(NC(=O)N2CC3CC(C2)c2cccc(=O)n2C3)c1 (stereo unspecified) | 18.3% (inactive) | 
COc1ccc(-c2csc(NC(=O)COC(=O)c3ccc(Br)o3)n2)cc1 | 0.372% (inactive) | 
c1ccc(-c2oc3ncnc(N4CCOCC4)c3c2-c2ccccc2)cc1 | -11% (inactive) | 
COCCCNC(=O)CSc1nc2ccc(N3CCOCC3)cc2c(=O)n1CCc1ccccc1 | 16.8% (inactive) | 
CN1CCN(c2ccc(NC(=O)c3ccccc3)cc2)CC1 | 6.63% (inactive) | 
O=C(c1ccc(Cl)s1)N(Cc1nnc(-c2ccccc2Cl)o1)C1CC1 | 0% (inactive) | 
CC1(c2ccccc2)NC(=O)N(CC(=O)Nc2cc(Cl)ccc2N2CCOCC2)C1=O (stereo unspecified) | 10.1% (inactive) | 
CCC(C)n1c(-c2cc(OC)c(OC)c(OC)c2)nc2nc3ccccc3nc21 (stereo unspecified) |  | 15.8 µM (active)
CC(C)(C)N(CC#CCC(O)(c1ccccc1)C1CCCC1)CCO (stereo unspecified) | -21.1% (inactive) | 
CN1CCN(c2ccc(NC(=O)c3ccc4c(c3)OCCO4)cc2Cl)CC1 | -11% (inactive) | 
Cc1ccc(C)c(-c2nnc(NC(=O)CS(=O)(=O)c3ccccc3)o2)c1 | 10% (inactive) | 
O=C(Cc1ccccc1)NC(=S)Nc1ccc(N2CCCCC2)cc1 | -1.27% (inactive) | 

Compound | activity change, negative = inhibition | Potency
O=c1c2ccccc2nc2n1C(CSc1ccc(F)cc1)CN2 (stereo unspecified) | 12.2% (inactive) | 
O=C(COC(=O)Cn1[nH]c(=O)c2ccccc2c1=O)Nc1ncc(Cl)cc1Cl | 2.09% (inactive) | 
CCOC(=O)CNC(=O)CSc1nnc(COc2ccc(Cl)cc2)n1CC | 15.3% (inactive) | 
O=C(CN1C(=O)NC2(CCOc3ccccc32)C1=O)Nc1cccc([N+](=O)[O-])c1 (stereo unspecified) | -16.3% (inactive) | 
CCN(CC(=O)Nc1ccccc1C(=O)NC1CC1)Cc1cccs1 | 0.258% (inactive) | 
Cc1cnc(NC(=O)c2ccc(Cl)nc2)s1 | 12.2% (inactive) | 
C=CC[C@@H](CC(=O)N[C@@H](CO)Cc1ccccc1)C(=O)N[C@H](COC(=O)[C@H](CC=C)CC(=O)OC(C)(C)C)Cc1ccccc1 | 22.3% (inactive) | 
C/C(=N/OC(=O)c1c(-c2c(F)cccc2Cl)noc1C)c1cnccn1 | 0.663% (inactive) | 
CSCc1cc(N2CCOCC2)nc(SCc2ccc(Cl)cc2Cl)n1 | -16.6% (inactive) | 
Cc1cccc(OCC(O)Cn2c(=N)n(CCN3CCOCC3)c3ccccc32)c1 (stereo unspecified) | -11.5% (inactive) | 
S=c1ccc2ccccc2[nH]1 | 8.78% (inactive) | 
CNC[C@@H]1Oc2c(NS(C)(=O)=O)cccc2C(=O)N([C@@H](C)CO)C[C@H]1C | 12.2% (inactive) | 
CCOC(=O)CSc1nc2ccc(C)cc2[nH]1 | -5.08% (inactive) | 
CC1CCc2sc3nc(N4CCN(CCO)CC4)n4ncnc4c3c2C1 (stereo unspecified) |  | 20 µM (active)
Cc1cccc(NC(=S)NC(=O)c2ccc(Br)o2)c1 | -5.17% (inactive) | 
Cc1cccc(N2CCN(C(=O)c3cccc(S(=O)(=O)N4CCc5ccccc5C4)c3)CC2C)c1 (stereo unspecified) |  | 7.08 µM (active)
O=[N+]([O-])c1cccc(C=NN=Cc2ccccc2O)c1 | -9.27% (inactive) | 
COc1ccc(OCC(O)CN(C)C(=O)C(C)Oc2ccccc2)cc1 (stereo unspecified) | 7.61% (inactive) | 
CCCn1c(=NC(C)=O)c(C(=O)OCC)cc2c(=O)n3ccccc3nc21 | -22.4% (inactive) | 
Cc1ccc(NS(=O)(=O)c2ccc3c(c2)n(C)c(=O)c(=O)n3C)c(C)c1 | 7.94% (inactive) | 
C[C@]12C=CC(=O)C=C1CC[C@@H]1[C@@H]2C(=O)C[C@@]2(C)[C@H]1CC[C@]2(O)C(=O)CO |  | inactive and 2.82 µM (active)
COc1cc(C=NNC(=O)c2cccnc2)ccc1OC(=O)c1ccccc1F | -1.01% (inactive) | 
